This is an account of results in PubChem BioAssay (Tox21).

Molecules are shown by their SMILES. Unmarked numbers belong to inactive results. Inconclusive results are not listed. Calls of active or inactive are those of the source. Unless noted, calls follow the shape of the dose curve; as a rule, active = well fitted curve in the direction sought with a large enough effect in the repeat runs; inconclusive = weak or mixed curves; inactive = no such curve, though single readings can be large; an effect the other way counts as inactive or inconclusive.

Assay [1] deals with Thyrotropin-releasing hormone receptor (Homo sapiens) (UniProt P34981). Put plainly: qHTS assay to identify small molecule agonists of the thyrotropin-releasing hormone receptor (TRHR) signaling pathway (AID 1346891; calls by dose curve;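 also: HEK293 cells expressing TRHR with calcium dye readout; series mostly up to about 58 µM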). The method in brief:
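In 1536-format, 1500 TRHR-Hek293 cells per well grew 18 h, took up calcium dye for 2 h at 37 °C, received compound, and were read kinetically; 15-point titrations, triplicates.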

Assay [2] in a line: Human pregnane X receptor (PXR) small molecule agonists, qHTS cell viability counter screen (AID 1346977). Also: nearly all actives have a fitted effect of over 50% in size. The method in brief:
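Readout is CellTiter-Fluor fluorescence from PXR-Luc HepG2 cells. Plated cells rested 5hr, then were treated with compounds for 24hr at 37C and 5% CO2, with reagent present during the last hour.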
Background: Quantitative high-throughput screening tests each substance at several concentrations.

Assay [3] is described as follows: Caspase-3/7 induction in HepG2 cells by small molecules, qHTS assay (AID 1346978). Also: nearly all actives have a fitted effect of over 15% in size. In outline:
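Caspase-3/7 induction was measured by Caspase-Glo 3/7 luminescence (30 min, room temperature) after a 17 hr compound exposure of wild-type HepG2 cells seeded at 2,000 per well and pre-incubated 5 hr.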

A short description of assay [4]: Caspase-3/7 induction in CHO-K1 cells by small molecules, qHTS cell viability counter screen (AID 1346979). Also: nearly all actives have a fitted effect of over 35% in size. The method in brief: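 To flag cytotoxic compounds, treated CHO-K1 wild-type cells were given CellTiter-Fluor at 16hr and read fluorescently after 1hr at 37C; the caspase-3/7 luminescence was measured in these same wells.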
Assay [5] in a line: Caspase-3/7 induction in CHO-K1 cells by small molecules, qHTS assay (AID 1346980). Also: nearly all actives have a fitted effect of over 15% in size. In outline: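 Luminescent Caspase-Glo 3/7 read (30min, room temperature) quantified apoptosis induction. Cells were wild-type CHO-K1, treated with compound for 17hr at 37 C and 5% CO2.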
Assay [6] can be described thus: Caspase-3/7 induction in HepG2 cells by small molecules, qHTS cell viability counter screen (AID 1346981). Also: series mostly up to about 92 µM; nearly all actives have a fitted effect of over 30% in size. In outline: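 Wild-type HepG2 cells, 2,000/well, settled 5 hr at 37 C, 5% CO2 before compound addition. Viability read by CellTiter-Fluor fluorescence, reagent added after 16 hr compound exposure, then 1 hr at 37C, in the same wells as the caspase read.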
The target in assay [7] is Nuclear receptor subfamily 1 group I member 2 (Homo sapiens) (UniProt O75469). Put plainly: Human pregnane X receptor (PXR) small molecule agonists, qHTS assay (AID 1346982). Also: nearly all actives have a fitted effect of over 35% in size. Also: potency is read from the fitted curve at half-maximal effect. The method in brief: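 PXR-Luc HepG2 reporter cells (CYP3A4-driven luciferase) in 5% charcoal-stripped FBS medium, plated 5 h before compound addition, then treated 24 h at 37C. Luciferase read by ONE-Glo luminescence after 30 min at room temperature.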

For assay [8], the target named is Cytochrome P450 2C19 (Homo sapiens) (UniProt P33261). Put plainly: Cytochrome P450 Family 2 Subfamily C Member 19 (CYP2C19) small molecule antagonists: luciferase reporter qHTS assay (AID 1671197). Also: nearly all actives have a fitted effect of over 65% in size. Also: potency is read from the fitted curve at half-maximal effect. The method in brief:
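Inhibition of CYP2C19 was scored from loss of luminescence in a P450-Glo proluciferin substrate assay, NADPH-started and run 1 h at 37C, with ketoconazole as positive control.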

Assay [9] concerns the target Cytochrome P450 2C9 (Homo sapiens) (UniProt P11712). Put plainly: Cytochrome P450 Family 2 Subfamily C Member 9 (CYP2C9) small molecule antagonists: luciferase reporter qHTS assay (AID 1671198). Also: nearly all actives have a fitted effect of over 50% in size. Also: potency is read from the fitted curve at half-maximal effect. In outline:
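Enzyme-substrate mix preincubated with compound 10 min at room temperature; reaction started with NADPH regeneration solution, 1 h 37C. Luminescent luciferin product read after 20 min detection reagent.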
(In general: A reporter such as luciferase makes a cellular process visible.)

The target in assay [10] is Cytochrome P450 1A2 (Homo sapiens) (UniProt P05177). Put plainly: Cytochrome P450 Family 1 Subfamily A Member 2 (CYP1A2) small molecule antagonists: luciferase reporter qHTS assay (AID 1671199). Also: nearly all actives have a fitted effect of over 50% in size. Also: potency is read from the fitted curve at half-maximal effect. In outline: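 P450-Glo CYP1A2 enzyme–proluciferin substrate mix with compound 10 min at room temperature, then NADPH regeneration 1 h at room temperature. Luciferin detection reagent added, luminescence read after 20 min; furafylline positive control.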

Assay [11] addresses Voltage-gated inwardly rectifying potassium channel KCNH2 (Homo sapiens) (UniProt Q12809). Put plainly: Human Ether-a-go-go-Related Gene (hERG) channel small molecule antagonists: fluorescence cell-based qHTS assay (AID 1671200). Also: nearly all actives have a fitted effect of over 50% in size. Also: potency is read from the fitted curve at half-maximal effect. The method in brief: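 Measured: Tl+ flux via fluorescence (480/540 nm) in hERG-expressing U2OS cells after 1 h dye loading at room temperature.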
Background: hERG is a cardiac potassium channel; its block is linked to QT prolongation.

The target of assay [12] is Cytochrome P450 3A4 (Homo sapiens) (UniProt P08684). Put plainly: Cytochrome P450 Family 3 Subfamily A Member 4 (CYP3A4) small molecule antagonists: luciferase reporter qHTS assay (AID 1671201). Also: nearly all actives have a fitted effect of over 50% in size. Also: potency is read from the fitted curve at half-maximal effect. The method in brief: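 Setup: enzyme-substrate mix, compound pin transfer, 10 min RT. Reaction: NADPH regeneration solution, 1 h RT. Readout: detection reagent stops turnover, luminescence measured after 20 min, expressed in relative luminescence units.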

In assay [13] the target is Cytochrome P450 2D6 (Homo sapiens) (UniProt P10635). Put plainly: Cytochrome P450 Family 2 Subfamily D Member 6 (CYP2D6) small molecule antagonists: luciferase reporter qHTS assay (AID 1671196). Also: nearly all actives have a fitted effect of over 50% in size. Also: potency is read from the fitted curve at half-maximal effect. In outline:
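Cell-free P450-Glo system: CYP2D6 with proluciferin substrate was pre-incubated with compound for 10 min, then reacted with NADPH regeneration for 1 h at room temperature. Luciferin product was detected after 20 min, and data were reported as relative luminescence units.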

Sequence of Nuclear receptor subfamily 1 group I member 2 (Homo sapiens) (O75469 whole entry, looked up): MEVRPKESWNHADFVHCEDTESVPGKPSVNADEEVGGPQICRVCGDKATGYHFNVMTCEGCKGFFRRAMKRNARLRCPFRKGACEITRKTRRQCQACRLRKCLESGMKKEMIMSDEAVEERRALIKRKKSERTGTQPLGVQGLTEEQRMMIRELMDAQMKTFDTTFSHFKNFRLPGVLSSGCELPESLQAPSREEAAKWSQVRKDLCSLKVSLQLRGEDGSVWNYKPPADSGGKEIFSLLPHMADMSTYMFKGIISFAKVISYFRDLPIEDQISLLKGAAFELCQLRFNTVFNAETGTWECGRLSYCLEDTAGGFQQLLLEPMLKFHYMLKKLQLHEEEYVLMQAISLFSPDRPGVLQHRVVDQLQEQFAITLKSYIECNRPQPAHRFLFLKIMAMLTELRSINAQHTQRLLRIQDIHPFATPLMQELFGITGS
Sequence of Cytochrome P450 2D6 (Homo sapiens) (P10635 whole entry, looked up): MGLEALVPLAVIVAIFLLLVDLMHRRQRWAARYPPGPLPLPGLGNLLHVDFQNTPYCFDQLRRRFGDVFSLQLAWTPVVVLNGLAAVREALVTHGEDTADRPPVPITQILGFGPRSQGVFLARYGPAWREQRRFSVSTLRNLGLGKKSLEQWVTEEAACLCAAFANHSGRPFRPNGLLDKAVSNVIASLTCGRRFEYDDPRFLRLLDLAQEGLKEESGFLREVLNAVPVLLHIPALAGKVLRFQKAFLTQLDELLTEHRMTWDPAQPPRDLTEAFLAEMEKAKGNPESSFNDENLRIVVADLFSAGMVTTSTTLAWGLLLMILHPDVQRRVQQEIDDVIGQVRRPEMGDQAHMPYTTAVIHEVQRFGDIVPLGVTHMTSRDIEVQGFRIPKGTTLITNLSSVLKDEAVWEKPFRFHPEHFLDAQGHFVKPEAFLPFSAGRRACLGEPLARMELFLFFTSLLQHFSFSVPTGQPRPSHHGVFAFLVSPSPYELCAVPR
Sequence of Cytochrome P450 3A4 (Homo sapiens) (P08684 whole entry, looked up): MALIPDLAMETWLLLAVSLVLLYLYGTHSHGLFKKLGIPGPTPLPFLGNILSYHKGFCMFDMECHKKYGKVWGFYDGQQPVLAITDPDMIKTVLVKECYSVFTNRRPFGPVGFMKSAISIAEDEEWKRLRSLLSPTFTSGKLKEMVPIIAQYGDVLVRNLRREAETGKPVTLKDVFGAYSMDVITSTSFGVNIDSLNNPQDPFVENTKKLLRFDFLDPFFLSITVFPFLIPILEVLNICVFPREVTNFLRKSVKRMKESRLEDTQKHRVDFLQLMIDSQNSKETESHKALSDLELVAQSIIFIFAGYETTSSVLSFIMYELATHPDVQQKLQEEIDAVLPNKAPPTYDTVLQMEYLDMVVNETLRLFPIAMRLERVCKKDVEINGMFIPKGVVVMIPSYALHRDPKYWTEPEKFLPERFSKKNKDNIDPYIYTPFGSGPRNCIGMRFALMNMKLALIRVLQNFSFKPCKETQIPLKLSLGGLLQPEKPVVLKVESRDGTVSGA
Sequence of Cytochrome P450 2C19 (Homo sapiens) (P33261 whole entry, looked up): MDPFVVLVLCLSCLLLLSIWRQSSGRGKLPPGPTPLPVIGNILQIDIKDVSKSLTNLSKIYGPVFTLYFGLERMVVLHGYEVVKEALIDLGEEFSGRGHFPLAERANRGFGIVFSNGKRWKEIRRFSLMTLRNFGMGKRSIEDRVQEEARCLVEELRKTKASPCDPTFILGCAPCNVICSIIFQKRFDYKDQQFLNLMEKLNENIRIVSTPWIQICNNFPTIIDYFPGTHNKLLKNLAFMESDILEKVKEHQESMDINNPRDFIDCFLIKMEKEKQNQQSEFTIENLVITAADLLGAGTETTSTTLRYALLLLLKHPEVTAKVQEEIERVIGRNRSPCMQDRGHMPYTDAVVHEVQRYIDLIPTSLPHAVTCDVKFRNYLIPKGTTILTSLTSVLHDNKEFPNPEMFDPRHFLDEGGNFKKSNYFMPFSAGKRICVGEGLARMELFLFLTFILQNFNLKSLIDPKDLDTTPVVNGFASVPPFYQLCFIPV
Sequence of Cytochrome P450 2C9 (Homo sapiens) (P11712 whole entry, looked up): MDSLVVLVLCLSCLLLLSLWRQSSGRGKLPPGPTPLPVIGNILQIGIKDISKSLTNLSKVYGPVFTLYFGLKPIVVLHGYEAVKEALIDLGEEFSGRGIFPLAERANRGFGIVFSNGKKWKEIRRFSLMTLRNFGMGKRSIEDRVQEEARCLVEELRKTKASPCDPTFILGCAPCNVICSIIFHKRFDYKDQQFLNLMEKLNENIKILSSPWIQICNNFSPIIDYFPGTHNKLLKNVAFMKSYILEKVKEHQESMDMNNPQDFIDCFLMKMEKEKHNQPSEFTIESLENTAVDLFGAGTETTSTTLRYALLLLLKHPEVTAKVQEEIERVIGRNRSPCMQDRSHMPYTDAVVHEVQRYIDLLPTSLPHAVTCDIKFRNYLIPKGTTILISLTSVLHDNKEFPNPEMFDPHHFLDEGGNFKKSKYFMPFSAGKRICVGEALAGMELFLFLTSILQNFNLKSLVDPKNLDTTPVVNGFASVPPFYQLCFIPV
Sequence of Cytochrome P450 1A2 (Homo sapiens) (P05177 whole entry, looked up): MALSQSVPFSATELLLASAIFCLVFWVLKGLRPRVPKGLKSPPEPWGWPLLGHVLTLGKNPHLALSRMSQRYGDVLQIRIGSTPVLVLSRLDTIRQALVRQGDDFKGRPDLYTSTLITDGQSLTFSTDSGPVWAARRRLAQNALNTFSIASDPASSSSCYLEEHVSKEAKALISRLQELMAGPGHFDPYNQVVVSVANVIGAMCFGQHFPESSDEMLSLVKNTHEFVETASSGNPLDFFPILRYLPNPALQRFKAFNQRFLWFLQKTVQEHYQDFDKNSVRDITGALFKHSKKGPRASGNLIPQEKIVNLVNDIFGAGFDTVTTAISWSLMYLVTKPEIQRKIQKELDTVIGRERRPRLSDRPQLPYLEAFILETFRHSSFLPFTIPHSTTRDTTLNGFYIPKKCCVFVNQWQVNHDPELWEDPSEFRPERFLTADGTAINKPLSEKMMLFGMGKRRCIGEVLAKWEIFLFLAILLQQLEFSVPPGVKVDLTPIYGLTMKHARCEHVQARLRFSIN
Sequence of Thyrotropin-releasing hormone receptor (Homo sapiens) (P34981 whole entry, looked up): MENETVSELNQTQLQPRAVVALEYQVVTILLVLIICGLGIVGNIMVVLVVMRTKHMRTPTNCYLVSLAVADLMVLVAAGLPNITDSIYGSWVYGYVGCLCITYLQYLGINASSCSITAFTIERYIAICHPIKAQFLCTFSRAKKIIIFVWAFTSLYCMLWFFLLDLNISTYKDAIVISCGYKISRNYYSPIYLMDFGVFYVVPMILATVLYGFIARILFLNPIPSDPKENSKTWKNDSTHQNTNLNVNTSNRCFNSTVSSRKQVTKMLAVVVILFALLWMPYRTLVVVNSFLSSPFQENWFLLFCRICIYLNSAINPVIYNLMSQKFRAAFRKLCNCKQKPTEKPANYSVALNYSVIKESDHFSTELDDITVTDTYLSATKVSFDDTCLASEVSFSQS
Sequence of Voltage-gated inwardly rectifying potassium channel KCNH2 (Homo sapiens) (Q12809 whole entry, looked up): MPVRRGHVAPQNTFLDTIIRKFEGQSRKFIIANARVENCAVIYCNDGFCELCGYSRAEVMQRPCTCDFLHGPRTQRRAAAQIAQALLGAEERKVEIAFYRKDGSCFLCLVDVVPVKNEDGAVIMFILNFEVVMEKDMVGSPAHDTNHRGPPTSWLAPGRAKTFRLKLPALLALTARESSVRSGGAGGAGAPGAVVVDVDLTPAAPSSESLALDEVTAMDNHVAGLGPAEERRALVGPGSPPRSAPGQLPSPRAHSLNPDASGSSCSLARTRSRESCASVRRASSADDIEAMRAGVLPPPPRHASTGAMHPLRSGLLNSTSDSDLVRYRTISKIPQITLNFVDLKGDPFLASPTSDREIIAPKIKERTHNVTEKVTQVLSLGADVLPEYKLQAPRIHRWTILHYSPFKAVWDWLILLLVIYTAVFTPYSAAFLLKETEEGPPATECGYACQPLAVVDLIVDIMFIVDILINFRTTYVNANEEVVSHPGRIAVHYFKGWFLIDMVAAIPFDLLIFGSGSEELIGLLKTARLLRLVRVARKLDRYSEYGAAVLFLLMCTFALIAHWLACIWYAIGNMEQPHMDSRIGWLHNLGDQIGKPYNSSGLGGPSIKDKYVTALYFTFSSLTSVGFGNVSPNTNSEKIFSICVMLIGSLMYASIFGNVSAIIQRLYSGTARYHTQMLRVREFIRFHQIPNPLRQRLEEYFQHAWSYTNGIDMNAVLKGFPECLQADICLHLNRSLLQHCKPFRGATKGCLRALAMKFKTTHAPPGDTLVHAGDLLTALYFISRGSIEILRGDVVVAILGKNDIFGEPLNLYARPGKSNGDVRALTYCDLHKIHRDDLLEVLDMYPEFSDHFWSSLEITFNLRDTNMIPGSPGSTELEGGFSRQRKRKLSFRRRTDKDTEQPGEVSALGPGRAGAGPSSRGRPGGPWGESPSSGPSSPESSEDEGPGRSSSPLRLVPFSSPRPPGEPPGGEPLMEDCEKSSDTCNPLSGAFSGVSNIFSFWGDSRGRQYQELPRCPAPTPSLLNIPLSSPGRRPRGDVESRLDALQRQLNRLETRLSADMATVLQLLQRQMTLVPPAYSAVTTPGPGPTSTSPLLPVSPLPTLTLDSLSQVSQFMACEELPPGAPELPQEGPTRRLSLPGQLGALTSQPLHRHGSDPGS

As for `O=C(OCCOCCOCCOC(=O)c1ccccc1)c1ccccc1`, the molecule was classed as inactive in assay [1]. The Potency result in assay [2], in assay [3], in assay [4], in assay [5], in [6] and in [9] was “inactive” throughout. In addition, the Potency result in assay [11] and in [12] was “inactive” in each case. In addition, the Potency in assay [7] was 27.3 µM (active); in assay [8], 20 µM (active); in [10], 17.8 µM (active).
Consider `Nc1nc(Cl)nc2c1ncn2[C@H]1C[C@H](O)[C@@H](CO)O1`, for which the molecule was called inactive in assay [1]. The Potency entry in [2], in assay [3], in [4], in assay [5], in [6] and in assay [13] was “inactive” throughout. Besides, the Potency result in assay [8], in [11] and in assay [12] was “inactive” in each case. The Potency in assay [7] was 1.71 µM (active); in assay [10], 28.1 µM (active).
Take `Clc1ccccc1-c1nc(-c2ccncc2)no1`: in assay [1], the call was inactive. Also, the Potency result in [2], in assay [3], in [4], in assay [5], in assay [6] and in assay [11] was “inactive” in each case. Also, the Potency in assay [7] is 5.31 µM (active); in [13] it was 13.8 µM (active); in assay [8] it was 0.977 µM (active); in assay [10], 0.512 µM (active); in [12], 30.9 µM (active).
On to `O=C(OCCN1CCOCC1)c1cccnc1Nc1cccc(C(F)(F)F)c1`, for which the molecule was called inactive in [1]. The Potency result in [2], in assay [3], in assay [4], in assay [5], in assay [6] and in [13] was “inactive” each time. Besides, the Potency is 26.6 µM (active) in assay [7], 17.4 µM (active) in assay [9], 9.77 µM (active) in assay [10] and 10.7 µM (active) in assay [11].
As for `C=C(C)C(=O)OCCCCCCCCCCOC(=O)C(=C)C`, in [1], the call was inactive. For the same molecule, the Potency result in assay [2], in assay [3], in assay [4], in [5], in assay [6] and in assay [7] was “inactive” throughout. Moreover, the Potency result in assay [12] is “inactive”. Moreover, the Potency in [13] was 35.6 µM (active); in [10], 44.8 µM (active).
Consider `CC(O)C(C)O` (stereo not drawn), for which the result in [1] was inactive. Moreover, the Potency entry in assay [2], in [3], in [4], in assay [5], in [6] and in assay [7] was “inactive” in each case. The Potency entry in assay [13], in [8], in assay [11] and in assay [12] was “inactive” throughout.
Regarding `O=C(O)CNc1ccccc1`, the molecule was classed as inactive in assay [1]. The Potency entry in [2], in [3], in assay [4], in [5], in assay [6] and in assay [7] was “inactive” throughout. For the same molecule, the Potency entry in assay [13], in [8], in assay [11] and in assay [12] was “inactive” in each case.
For the molecule `CCCCCCCCC(=O)OCC(C)OC(=O)CCCCCCCC` (stereo not drawn), the result in assay [1] was inactive. Besides, the Potency result in assay [2], in assay [3], in assay [4], in assay [5], in [6] and in assay [7] was “inactive” in each case. Also, the Potency result in assay [13], in assay [11] and in assay [12] was “inactive” throughout. Also, the Potency in assay [8] is 83.4 µM (active); in [9] it was 59.1 µM (active).
As to `O=C(N[C@@H](Cc1ccccc1)[C@@H](O)C(=O)N1C[C@@H](O)[C@@H](O)C1)c1cc2cc(Cl)ccc2[nH]1`, the molecule was classed as inactive in assay [1]. Besides, the Potency result in assay [2], in assay [3], in [4], in assay [5], in [6] and in assay [7] was “inactive” throughout. For the same molecule, the Potency in [8] was 39.9 µM (active); in assay [9], 35.6 µM (active); in assay [10] it was 28.3 µM (active).
As to `CCc1cnc(C(=O)O)c(C(=O)O)c1`, the molecule was classed as inactive in assay [1]. Moreover, the Potency result in assay [2], in assay [3], in assay [4], in [5], in [6] and in [7] was “inactive” each time. The Potency result in assay [13], in assay [8], in [10], in assay [11] and in [12] was “inactive” each time.
